Structures are written as SMILES. More than one record can exist for a structure, and the calls need not agree. Active and inactive are the calls of the source. How the source made its calls: active means hit-call score of the fitted dose curve at least 0.9, where 1 is the maximum; inactive means score below 0.9.

The test is described as follows: ATG_ISRE_CIS: Attagene CIS-FACTORIAL HepG2 Assay for human Interferon Regulatory Factor 1 (IRF1) binding to an Interferon-Stimulated Response Element (ISRE) (AID 2282948). The note with it: HepG2 ISRE cis-reporter (Attagene), mRNA transcription readout; actives raise or lower the signal. As for the experimental part: ATG_CIS is a cell-based, multiplexed-readout assay that uses HepG2, a human liver cell line, with measurements taken at 24 hours after chemical dosing in a 24-well plate.ATG_ISRE_CIS is one of 52 assay component(s) measured or calculated from the ATG_CIS assay. It is designed to make measurements of mRNA induction, a form of inducible reporter, as detected with fluorescence intensity signals by Reverse transcription polymerase chain reaction (RT-PCR) and Capillary electrophoresis technology.Data from the assay component ATG_ISRE_CIS was analyzed into 1 assay endpoint. This assay endpoint, ATG_ISRE_CIS, was analyzed with bidirectional fitting relative to DMSO as the negative control and baseline of activity. Using a type of inducible reporter, measures of mRNA for gain or loss-of-signal activity can be used to understand the reporter gene at the transcription factor-level as they relate to the gene IRF1. Furthermore, this assay endpoint can be referred to as a primary readout, because this assay has produced multiple assay endpoints where this one serves a reporter gene function. To generalize the intended target to other relatable targets, this assay endpoint is annotated to the dna binding intended target family, where the subfamily is interferon regulatory factors.
Human liver HepG2 cells are transiently transfected with multiple reporter transcription units (MRTUs) in 6-well plates using FuGene 6 reagent (Roche; 3 ml FuGene/1 mg DNA). The MRTU constructs are regulated by a cis-regulating element (promoter). […] A major difference between the CIS and TRANS system is that in CIS activities of endogenous TFs are measured, whereas the TRANS assay evaluates changes in activities of exogenous, chimeric NR-Gal4 proteins. […] At the end of 24 hour incubation, total RNA was isolated using TriZol reagent (Invitrogen). The isolated RNA is then reverse-transcribed using oligo(dT) primer and Mo-MLV reverse transcriptase (Invitrogen) with DNAse I (Ambion) treatment for 30 min. The one-tenth of the produced cDNA was amplified by PCR using Taq DNA polymerase (Invitrogen) and two reporter sequence-specific primers. The PCR products were fluorescently labeled by primer extension with 6-arboxyfluorescein (6-FAM) 5'-labeled reporter sequence-specific primer (2 min at 95 C, 20 s at 68 C and 10 min at 72 C) and these products were digested with 5U of HpaI (New England Biolabs) for 2h at 37 C. The fragments were purified using Qiaquick PCR columns (Qiagen), analyzed on an ABI 3130xL genetic analyzer (Applied Biosystems) with peak positions identified by using a set of X-rhodamine (ROX)-labeled MapMarker1000 molecular weight standards (BioVentures). The raw capillary electrophoresis data was processed using Attagraph software (Attagene).
Regarding `O=C(Cc1ccccc1)c1ccccc1`, the compound was called inactive.

As for `CC(C)OC(=O)Nc1ccccc1`, the compound was called inactive.

Take `CCCCCCCCC(=O)NCc1ccc(O)c(OC)c1`: the compound was classed as inactive.

Consider `Cc1cc(Cl)ccc1O[C@H](C)C(=O)O`, for which the outcome was inactive.

Turning to `CCOC(=O)Nc1cccc(OC(=O)Nc2ccccc2)c1`, the outcome was inactive.

As to `Cc1ccccc1N`, the result was inactive.

As to `C=CC(=O)OCCCCCC(C)C`, the result was inactive.

In the case of `CCCCP(CCCC)CCCC`, the result was inactive.

For the compound `CC12CC1(C)C(=O)N(c1cc(Cl)cc(Cl)c1)C2=O` (stereo not given), the compound was classed as inactive.

`ClCCBr`: the result was inactive.

In the case of `Nc1ccc(Cl)cc1C(=O)c1ccccc1`, the outcome was inactive.

For `COC(=O)c1sccc1S(=O)(=O)NC(=O)Nc1nc(C)nc(OC)n1`, the outcome was inactive.

With `N#Cc1ccccn1`, the compound was called inactive.

For the compound `COc1ccc(C=O)cc1`, the call was inactive.

`Fc1ccc(C2(Cn3cncn3)OC2c2ccccc2Cl)cc1` (stereo not given): the compound was called inactive.

In the case of `C1CCC(NC2CCCCC2)CC1`, the call was inactive.

`CCOP(=S)(OCC)Oc1nc(Cl)c(Cl)cc1Cl`: the AC50 is 27.2 µM (active).

Turning to `Clc1ccc(COC(Cn2ccnc2)c2ccc(Cl)cc2Cl)cc1` (stereo not given), the call was inactive.

For `C=C(C)C#N`, the call was inactive.

As to `O=C1CCCN1`, the call was inactive.

As to `Cn1sc(Cl)cc1=O`, the outcome was inactive.

With `CCOP(=O)(CN(CCO)CCO)OCC`, the outcome was inactive.

As to `O=C1C2(Cl)C3(Cl)C4(Cl)C(Cl)(Cl)C5(Cl)C3(Cl)C1(Cl)C5(Cl)C24Cl` (stereo not given), the compound was called inactive and the AC50 was 15.1 µM (active).

As for `CCOC(=O)/C=C(C)/C=C/C[C@@H](C)CCCC(C)C`, the compound was classed as inactive.

For the compound `Clc1nc(Cl)nc(Cl)n1`, the result was inactive.

For `C(=NC1CCCCC1)=NC1CCCCC1`, the AC50 is 17.7 µM (active).

With `N#CCc1ccc(Cl)cc1`, the compound was classed as inactive.

Take `C[C@H]1O[C@@H](O[C@H]2[C@@H](O)C[C@H](O[C@H]3[C@@H](O)C[C@H](O[C@H]4CC[C@@]5(C)[C@H](CC[C@@H]6[C@@H]5CC[C@]5(C)[C@@H](C7=CC(=O)OC7)CC[C@]65O)C4)O[C@@H]3C)O[C@@H]2C)C[C@H](O)[C@@H]1O`: the AC50 was 0.254 µM (active).

As for `CC(C)(c1ccccc1)c1ccc(O)c(C(C)(C)c2ccccc2)c1`, the result was inactive.

Regarding `Nc1cccc(Cl)c1`, the result was inactive.

As for `CC(C)(C)CC(C)(C)c1ccc(O)cc1`, the AC50 is 8.06 µM (active) and the compound was classed as inactive.

For `CN(C)N=O`, the result was inactive.

Regarding `N#CCCO`, the outcome was inactive.

Take `CCC1(c2ccc(N)cc2)CCC(=O)NC1=O` (stereo not given): the compound was classed as inactive.

Consider `CCC(C)c1cccc(C(C)CC)c1O` (stereo not given), for which the result was inactive.

With `CC(=O)C=C(C)C`, the call was inactive.

In the case of `COC(=O)Cc1ccccc1`, the outcome was inactive.

For `COc1ccccc1OC`, the compound was called inactive.

For orientation: AC50 means the concentration at which the activity in the assay is half-maximal.

(Values after PubChem BioAssay (EPA / NIEHS).)
